# High-throughput results: PubChem BioAssay, National Center for Advancing Translational Sciences (NCATS)
# Sampled rows, rich in hits. Any-hit rate of the full collection: about 2.4%.
# FEN1 inh: qHTS Assay for the Inhibitors of Human Flap endonuclease 1 (FEN1); P39748; Recombinant FEN1 flap cleavage, fluorescence, 15 min; Potency, µM (doses to about 114 µM), for inactives: at the top dose activity change, negative = inhibition, most hits filed as inhibitors; 0.35% of 390,000 active; note: % is set by controls: 0 for no effect and ±100 for the full control effect; nearly all actives have a fitted effect of over 65% in size
#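 FEN1 at 10 nM preincubated with compounds 15 min at room temperature, then flap DNA substrate added at 50 nM final. Signal read at 0 and 15 min; concentration-response fitted with four-parameter Hill equation.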
# POLH inh: qHTS for Inhibitors of Polymerase Eta; AID 588591, 2011; DNA polymerase eta (Homo sapiens), Q9Y253; recombinant Pol eta, fluorescent DNA replication assay; 1.2% of 390,000 active; Potency, µM (highest dose often 114 µM), without a hit: top-dose activity change, negative = inhibition, hits mostly inhibitors; note: % is set by controls: 0 for no effect and ±100 for the full control effect
# Target sequence (Q9Y253 whole entry, looked up): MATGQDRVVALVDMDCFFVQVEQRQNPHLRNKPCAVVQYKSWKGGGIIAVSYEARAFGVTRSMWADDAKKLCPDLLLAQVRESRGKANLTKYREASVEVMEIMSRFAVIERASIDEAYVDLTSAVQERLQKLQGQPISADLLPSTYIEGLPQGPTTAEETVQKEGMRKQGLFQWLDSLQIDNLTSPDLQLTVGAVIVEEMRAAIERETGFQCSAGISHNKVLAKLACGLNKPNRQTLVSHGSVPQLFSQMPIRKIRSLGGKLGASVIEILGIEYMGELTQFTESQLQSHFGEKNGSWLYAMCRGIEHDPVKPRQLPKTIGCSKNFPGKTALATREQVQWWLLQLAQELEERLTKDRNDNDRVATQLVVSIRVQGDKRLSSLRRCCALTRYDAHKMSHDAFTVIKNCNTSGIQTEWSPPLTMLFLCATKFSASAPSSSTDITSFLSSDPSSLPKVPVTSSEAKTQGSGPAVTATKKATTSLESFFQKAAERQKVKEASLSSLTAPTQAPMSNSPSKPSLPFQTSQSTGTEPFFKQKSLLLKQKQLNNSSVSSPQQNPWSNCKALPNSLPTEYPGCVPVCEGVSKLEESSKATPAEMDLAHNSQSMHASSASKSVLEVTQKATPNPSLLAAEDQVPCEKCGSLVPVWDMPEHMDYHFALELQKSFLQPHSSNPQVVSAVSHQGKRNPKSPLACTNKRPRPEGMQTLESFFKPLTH
#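 Fluorescent replication assay: 50 nM final substrate added after a 15 min room-temperature compound preincubation with 10 nM enzyme. Signal taken at 0 min and again at 10 min.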
# Pol iota inh: qHTS for Inhibitors of Polymerase Iota. DNA polymerase iota (Homo sapiens), Q9UNA4. Pol iota fluorescent replication assay, 10 min. Potency, µM (series often up to 115 µM), for inactives: at the top dose activity, negative = inhibition, usual class: inhibitors. 1% of 390,000 active. AID 588590, 2011
#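 Fluorescent replication assay read twice, at 0 min and 10 min after adding 50 nM (final) substrate. Enzyme (10 nM) and compounds were first incubated 15 min at room temperature; enzyme-free buffer wells were negative controls.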
# Pol kappa inh: qHTS for Inhibitors of Polymerase Kappa; DNA polymerase kappa (Homo sapiens), Q9UBT6; purified Pol kappa, fluorescent DNA synthesis assay, 10 min; 0.53% of 400,000 active; Potency, µM (titrated, usually from 107 µM), without a hit: at the top dose activity, negative = inhibition, usual class: inhibitors; note: % is set by controls: 0 for no effect and ±100 for the full control effect
#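 10 nM Pol kappa was preincubated with compounds for 15 min at room temperature. Reaction started with 50 nM (final) substrate. Fluorescence read kinetically at 0 and 10 min.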
# POLB inh: qHTS Assay for Inhibitors of DNA Polymerase Beta. P06746. Pol beta primer extension/strand displacement, fluorescence kinetic. Potency, µM (titrated, usually from 114 µM), without a hit: at the top dose activity change, negative = inhibition, hits mostly inhibitors. 1.3% of 340,000 active; note: % is set by controls: 0 for no effect and ±100 for the full control effect
#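 Homogeneous kinetic assay of primer extension and strand displacement by 10 nM Pol beta, preincubated 15 min at room temperature with compound before 50 nM substrate (final) was added. Read at 0 and 10 min; four-parameter Hill fit.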
# WRN helicase inh: qHTS for Inhibitors of WRN Helicase | Bifunctional 3'-5' exonuclease/ATP-dependent helicase WRN (Homo sapiens), Q14191 | Potency, µM (top dose mostly 114 µM), for the others: at the top dose activity change, negative = inhibition, hits mostly inhibitors | 0.46% of 360,000 active | WRN helicase unwinding, fluorescent forked duplex, kinetic; note: % is set by controls: 0 for no effect and ±100 for the full control effect; nearly all actives have a fitted effect of over 55% in size
#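 Kinetic red-fluorescence monitoring (525/598 nm) tracks WRN helicase activity after 100 nM fluorophore-quencher forked duplex and 2 mM ATP are added to 20 nM enzyme pretreated 15 min at room temperature with compound.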
# An asterisk follows results filed as active; ? = inconclusive; . = no result given; ! = not active in a repeat; [ ] = another dose, or the depositor's remark. Calls come from the whole dose curve; as a rule, active = well fitted curve in the direction sought with a large enough effect; inconclusive = small, poorly fitted or top-dose-only effect, or another doubt; inactive = no such curve, though single readings can be large; an effect the other way counts as inactive or inconclusive. Potency is the fitted concentration of half-maximal effect.
SMILES,FEN1 inh,POLH inh,Pol iota inh,Pol kappa inh,POLB inh,WRN helicase inh
Oc1ccc(/C=N/N(Cc2ccccc2)c2ccccc2)c(O)c1O,-27.5%,-25.5%,38.6%,-37.7%,6.31µM*,?
COc1ccc(/C=C(/C(=O)N2CCCCC2C(=O)O)c2ccc(OC)c(OC)c2)cc1 (stereo not given),0.3%,-0.8%,79.4µM*,4.1%,.,-13.2%
CCOC(=O)c1cc(S(=O)(=O)Nc2cc(C)c(Cl)cc2OC)[nH]n1,-2.2%,1.1%,25.4%,-4.5%[60.1 µM],-18.8%,.
CC(C)c1ccc(/C=C2\SC(=O)N(CC(=O)NC3CCS(=O)(=O)C3)C2=O)cc1 (stereo not given),-8.3%,50.1µM*,15.8µM*,-16.4%,?,-2.8%[11.6 µM]
CC12CCC(C(N)=O)(c3nc4ccccc4nc31)C2(C)C (stereo not given),-0.6%,-4.6%,-9.1%,1.0%,89.1µM*,-5.4%
COc1cc(NC(=O)c2cc3nc(-c4ccc(C)cc4)cc(C(F)(F)F)n3n2)cc(OC)c1OC,-14.8%,-2.6%,4.6%,-4.7%,-30.0%,.
CCCC[n+]1c2ccccc2cc2ccccc21,79.4µM*,-1.0%,?,-10.4%,30.8%,-35.9%[11.6 µM]
O=c1c2ccccc2nc2c3ccccc3c(NCCN3CCOCC3)nn12,.,.,.,.,39.8µM*,.
Cc1cc(C)c2c(CC(=O)Nc3c(C(=O)c4ccc(F)cc4)oc4ccccc34)coc2c1,-1.6%,-4.0%,27.6%,11.8%,33.1%,.
CCCCCCCCCCCCCCCCCCNC(=O)OCC(COP(=O)([O-])OCC[n+]1ccsc1)OC (stereo not given),.,-4.5%[57.1 µM],1.0%[58.9 µM],-11.9%[60.1 µM],17.5%[57.1 µM],.
COc1ccc(Nc2nc(-c3cc4cccc(OC)c4oc3=O)cs2)cc1,-1.6%,-5.7%,2.8%,-4.4%,-12.4%,-22.1%
CC(C)n1c(=O)c2c(O)cc(=O)oc2c2ccccc21,?,-28.6%,?,?,17.8µM*,-3.5%[11.6 µM]
CCn1c(=N)c(C(=O)NC2CCCCC2)cc2c(=O)n3cc(C)ccc3nc21,-16.7%,-11.1%,4.8%,-1.5%,2.0%,.
COc1cc(/C=C2\C(=O)N(c3ccc(NC(C)=O)cc3)N=C2c2ccccc2)ccc1O,-28.2%,10.2%,?,-10.4%,49.2%,-13.1%
CC(C)=CCN1CCN(Cc2ccc3nsnc3c2)CC1CCO (stereo not given),5.9%,-19.9%,153.7%,0.0%,7.8%,1.8%
CCCCCCCC/C=C/CCCCCCCC(=O)NCCOP(=O)(O)O,.,.,.,-2.2%[60.1 µM],.,.
Cc1cccc(OCCCCn2nnc3sc4c(c3c2=O)CCC(C)C4)c1 (stereo not given),2.8%,.,?,-25.5%,14.1µM*,.
COC(=O)C1=C(O)/C(=C\c2ccc(CNC(=O)C(=O)Nc3ccc(C)c(C)c3)o2)N=C1C,-4.8%,22.4µM*,?,-25.7%,?,-13.5%[11.6 µM]
CC(C)c1ccc(NC(=O)C[n+]2ccn(C3=C([O-])c4ccccc4C3=O)c2)cc1,-20.2%,79.4µM*,?,-43.6%,?,-28.2%
O=C(O)c1ccc2ncsc2c1,-12.8%,-20.4%,3.98µM*,-13.7%,8.2%,?
O=C(c1cnccn1)N1CCC2(CC1)CN(c1ccccn1)C2,.,.,.,0.8%[60.1 µM],.,.
Cc1ccc(/C=C(\C#N)C(=O)Nc2ccc(Br)cc2)o1,-8.0%,.,41.4%,7.5%,-16.5%,.
COc1ccc2nnc(-c3ccccc3)n2n1,-15.4%,-1.9%,89.1µM*,-18.5%,-1.0%,-15.1%[11.6 µM]
CCCCCCC(=O)N(O)C1CC(=O)N(c2ccc(F)cc2)C1=O (stereo not given),-4.8%,-3.0%,79.1%,-1.7%,6.0%,28.2µM*
Cc1c(C(=O)NCc2ccccc2Cl)sc2nc3n(c(=O)c12)CCCCC3,4.7%,-11.6%,9.6%,0.6%,0.3%,.
SMILES,FEN1 inh,POLH inh,Pol iota inh,Pol kappa inh,POLB inh,WRN helicase inh
Cc1cc2oc3ccc(NCCCn4ccnc4)cc3c(=O)c2cc1C,0.4%,56.2µM*,22.4µM*,-41.2%,.,-27.9%
N/C(=N\O)c1cn(Cc2ccccc2Cl)c2ccccc12,0.0%,-20.2%,113.2%,-7.6%,-13.4%,0.9%
CCOC(=O)C1=C(C)N(C)C(=O)NC1c1cc2c(cc1[N+](=O)[O-])OCO2 (stereo not given),-5.5%,-14.1%,2.82µM*,?,17.8µM*,0.6%
COc1ccc(N2CCN(C(=O)C3Cc4ccccc4CN3C(=O)c3ccco3)CC2)cc1 (stereo not given),-1.7%,-3.2%,-0.9%,-17.4%,.,-13.7%
Cc1ccc(NC2=CC(=O)C(=O)c3ccccc32)cc1,-8.1%,79.4µM*,11.2µM*,-6.9%,?,-7.3%[57.1 µM]
O=c1cnc2cnc(Oc3cccc(Cl)c3)nc2n1C1CC1,.,.,.,-12.5%[60.1 µM],.,.
O=C(O)C1CC(O)CN1c1nc(Cl)ccc1[N+](=O)[O-] (stereo not given),3.5%,-0.5%,44.3%,-24.6%,-22.6%,-1.1%
C=CCn1c(N)c(C(=O)OCCC)c2nc3ccccc3nc21,4.4%,-15.4%,-3.5%,-3.4%,21.8%,-7.6%
Cc1cccc(C(=O)Oc2ccc(/C=N/NC(=O)c3ccncc3)cc2)c1,-3.6%,-2.9%,152.8%,0.0%,1.9%,3.0%
S=c1[nH]nc(-c2cc(-c3ccccc3)n[nH]2)n1/N=C/c1ccc(Cl)cc1,14.1%,?,15.8µM*,-9.5%,39.8µM*,-16.5%[11.6 µM]
CCc1nnc(NS(=O)(=O)c2ccc(NC(=O)c3ccccc3C)cc2)s1,14.1%,-4.8%,-23.5%,-12.0%,-1.2%,1.9%
CCC(C)[C@H](NC(=O)N1CC(=O)Nc2ccccc21)C(=O)N1CCC[C@H]1C(=O)O (stereo not given in full),3.0%,-18.5%,79.4µM*,10.6%,2.7%,-0.7%
O=C(CC1SC(=O)N(c2ccccc2)C1=O)Nc1ccc(Cl)cc1 (stereo not given),0.1%,4.8%,58.0%,-19.2%,-11.8%,25.1µM*
Cc1ccc(C)c(Cn2c(=O)c3c(nc4n3CCN4c3ccccc3)n(C)c2=O)c1,7.5%,-16.2%,37.5%,-8.4%,-0.7%,.
COc1cc2nc(CC(O)c3nc4cc(OC)c(OC)cc4[nH]3)[nH]c2cc1OC (stereo not given),?,.,3.16µM*,10µM*,.,.
CN[C@@H](CCCN=C(N)N)C(=O)N[C@@H](CCCCN)C(=O)N1CCC[C@H]1C(=O)N[C@@H](Cc1c[nH]c2ccccc12)C(=O)N[C@H](C(=O)N[C@H](CC(C)C)C(=O)O)C(C)(C)C,.,.,.,6.9%[60.1 µM],.,.
